The text below walks through data of PubChem BioAssay AID1030 (National Center for Advancing Translational Sciences (NCATS), 2008).

“And” between values parts separate entries of the source, which are not always exact repeats. Identical values can stand only once. Among all 220,000 compounds or so, about 16,000 (7.3%) were called active. Another 25% or so got no clear call; they are omitted. The entries come from a sample that favours actives as a whole. A number with no mark means an inactive call. Calls follow the shape of the dose curve; as a rule, active = well fitted inhibition curve with a large enough effect (not every such curve was filed as active); inconclusive = small, poorly fitted or top-dose-only effect, or another doubt; inactive = no such curve, though single readings can be large or run the other way.
Potency is read from the fitted curve at half-maximal effect.

Chain of Aldehyde dehydrogenase 1A1 (Homo sapiens) (P00352 whole entry, looked up): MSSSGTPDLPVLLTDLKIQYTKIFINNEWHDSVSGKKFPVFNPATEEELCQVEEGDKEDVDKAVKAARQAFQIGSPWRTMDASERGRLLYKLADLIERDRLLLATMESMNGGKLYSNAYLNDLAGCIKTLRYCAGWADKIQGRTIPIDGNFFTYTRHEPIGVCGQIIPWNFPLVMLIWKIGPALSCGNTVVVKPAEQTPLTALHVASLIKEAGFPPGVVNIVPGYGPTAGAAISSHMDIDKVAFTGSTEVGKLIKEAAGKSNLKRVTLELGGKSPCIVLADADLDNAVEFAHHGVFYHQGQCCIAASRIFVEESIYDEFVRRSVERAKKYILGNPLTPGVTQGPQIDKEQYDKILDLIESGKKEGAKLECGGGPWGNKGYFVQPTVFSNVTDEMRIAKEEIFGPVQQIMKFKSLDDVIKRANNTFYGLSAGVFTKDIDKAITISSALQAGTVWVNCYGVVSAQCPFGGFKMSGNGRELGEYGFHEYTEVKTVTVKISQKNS

The test concerns the target Aldehyde dehydrogenase 1A1 (Homo sapiens) (UniProt P00352). Briefly: qHTS Assay for Inhibitors of Aldehyde Dehydrogenase 1 (ALDH1A1).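 As to activity, negative = inhibition: plate controls were no enzyme wells and a reference inhibitor.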 The following applies: Purified ALDH1A1, NADH fluorescence, propionaldehyde substrate; series mostly up to 75.3 µM; activity, negative = inhibition: at the top concentration.
As to `COc1cccc(CC2(CO)CCCN(CC3=Cc4cc(OC)ccc4OC3)C2)c1` (centres undefined), the “activity, negative = inhibition” value is -12.6%.

`COc1cccc(NC(=S)N(CCc2c(C)[nH]c3ccccc23)Cc2ccco2)c1`: the “activity, negative = inhibition” value was -1.92%.

In the case of `NS(=O)(=O)c1ccc(N2C(=O)C3C4CC(C(Br)C4Br)C3C2=O)cc1` (centres undefined), the “activity, negative = inhibition” value is 6.76%.

For `Cc1ccc(CN2CCN(Cc3cn(C)nc3-c3ccccc3)CC2CCO)o1` (centres undefined), the “activity, negative = inhibition” value is -8.78%.

With `Cc1cc(CNCc2c(C(=O)N(C)Cc3ccccc3)nc3ccccn23)nn1C`, the “activity, negative = inhibition” value is -8.13%.

`Cc1c(O)cc(O)c2c(=O)c(-c3ccc(O)cc3)coc12`: the Potency was 25.1 µM (active).

Consider `Cc1cc(C)n(CCNCc2c(C(=O)N3C[C@@H](C)O[C@@H](C)C3)nc3ccc(Cl)cn23)n1`, for which the “activity, negative = inhibition” value was 3.87%.

Turning to `Cc1ccc(NC(=S)NC2CCCC2)cc1`, the “activity, negative = inhibition” value is 0.313%.

As to `Cc1ccc(NC(=O)OCc2cncs2)cc1`, the “activity, negative = inhibition” value is 7.64%.

In the case of `CCC(CC)C(=O)Nc1ccc(S(=O)(=O)Nc2nccs2)cc1`, the “activity, negative = inhibition” value is -0.847%.

For the molecule `COc1cc(OC)c2c(-c3cccc(-c4cccc(N)c4)c3)cc(=O)oc2c1`, the “activity, negative = inhibition” value was 10.4%.

Take `O=C(CCN1CCN(c2ccccc2)CC1)NNC(=S)Nc1ccccc1`: the “activity, negative = inhibition” value was -6.58%.

As to `CN1CCCN(C(=O)C2CCCCC2)CC1`, the “activity, negative = inhibition” value is -8.59%.

Turning to `COc1ccc(N2C(=O)/C(=C\c3ccco3)N=C2SCC(N)=O)cc1Cl`, the “activity, negative = inhibition” value was -13.6%.

As for `Cc1cc(NC(=O)Nc2ccccc2[N+](=O)[O-])no1`, the “activity, negative = inhibition” value is -5.73%.

Consider `COc1ccc(C(c2nnnn2C2CCCCC2)N2CCN(c3ccccc3F)CC2)cc1` (centres undefined), for which the “activity, negative = inhibition” value is -12.1%.

With `CNC(=S)N/N=C/c1cn(Cc2ccc(C)cc2)c2ccccc12`, the “activity, negative = inhibition” value was 7.55%.

In the case of `C[C@H]1Cc2c(COc3ccccc3)nc3c(c2CO1)CN(C(=O)Nc1cccc(C#N)c1)CC3`, the activity, negative = inhibition is -13.5% [at 13.5 µM].

For `COc1ccc(-n2c(C)nc3c(cnn3-c3ccccc3)c2=O)cc1`, the “activity, negative = inhibition” value was -5.74%.

In the case of `Cc1ccc(-c2c[n+](=O)c3c(n2[O-])CCC3)cc1`, the “activity, negative = inhibition” value is 7.22%.

For `O=S(=O)(Cc1noc(-c2ccc(OC(F)(F)F)cc2)n1)c1ccc(F)cc1`, the “activity, negative = inhibition” value is -7.22%.

For `O=C1COc2ccc(C(=O)COC(=O)C3CC(O)CN3S(=O)(=O)c3ccc(Cl)cc3)cc2N1` (centres undefined), the Potency was 5.01 µM (active).

Take `Cc1ccc(C2NC(C(=O)O)CS2)cc1` (centres undefined): the “activity, negative = inhibition” value is -0.706%.

On to `COc1ccc(N2CCN(c3ccc([N+](=O)[O-])nc3)CC2)cc1`, for which the “activity, negative = inhibition” value is 6.14%.

On to `Cc1cc(C)cc(OCC(=O)O/N=C(\N)Cc2ccc([N+](=O)[O-])cc2)c1`, for which the Potency is 10 µM (active).

In the case of `COc1cccc(-n2c(=S)[nH]c3c(oc4ccccc43)c2=O)c1`, the “activity, negative = inhibition” value was -11.3%.

Turning to `CCOC(=O)CSc1nnc(CNc2nc(-c3ccccc3)cs2)n1C`, the “activity, negative = inhibition” value was -3.03%.

`COc1cccc(CN(C)CC(=O)NCc2ccccc2Cl)c1OC`: the “activity, negative = inhibition” value is 0.824%.

For `CCCn1c(=S)[nH]c2ccc(C(F)(F)F)cc21`, the Potency is 17.8 µM (active).

Consider `COc1cc(CN2CCN(Cc3ccc(C)cc3)CC2)c([N+](=O)[O-])cc1OC`, for which the Potency was 17.8 µM (active).

As for `Cc1nn(CC#N)c(=O)n1N(C)c1ncc(C(F)(F)F)cc1Cl`, the “activity, negative = inhibition” value is 0.785%.

Take `O=C(Nc1ccc(C(=O)O)cc1)/C(=C/c1ccc([N+](=O)[O-])cc1)NC(=O)c1ccccc1`: the “activity, negative = inhibition” value is 3.09%.

Take `CSCCC(NC(=O)c1cc([N+](=O)[O-])cc([N+](=O)[O-])c1)c1nc2ccccc2[nH]1` (centres undefined): the “activity, negative = inhibition” value was 4.43%.

With `CCCSc1nsc(N)n1`, the Potency is 20 µM (active).

For `COc1ccc(NC(=S)Nc2ccccc2Cl)cn1`, the “activity, negative = inhibition” value was 9.98%.

In the case of `CCOc1ccc(-c2ccc(SCC(=O)N3CCOCC3)nn2)cc1`, the “activity, negative = inhibition” value is 1.06%.

As to `CC1=NN(C(=O)CCCc2ccccc2)C(O)(C(F)(F)F)C1` (centres undefined), the “activity, negative = inhibition” value is 0.404%.

Regarding `S=C(NCCc1ccccc1)N1CCCCC1`, the “activity, negative = inhibition” value was -4.74%.

In the case of `C=CC(=O)c1ccc2ccccc2c1`, the Potency was 11.2 nM (active) and 100 nM (active).

Take `NS(=O)(=O)c1ccc(NC(=S)NNC(=O)c2cccs2)cc1`: the Potency was 12.6 µM (active).

As for `CCn1c(=O)cc(SCC(=O)NCCC2=CCCCC2)c2ccccc21`, the Potency is 14.1 µM (active).

On to `COc1ccc(C2(CNC(=O)Cc3ccc(OC)c(OC)c3)CCCC2)cc1`, for which the “activity, negative = inhibition” value was 5.66%.

As for `COC(=O)c1ccc(NC(=S)NN2CCOCC2)cc1`, the “activity, negative = inhibition” value was -0.42%.

`O=C(CSc1nnc(-c2ccccc2)o1)N1CCOCC1`: the “activity, negative = inhibition” value was 8.79%.

Turning to `COc1ccc(CCNC(=O)COC(=O)Cc2cc(OC)c(OC)c(OC)c2)cc1`, the “activity, negative = inhibition” value is -0.172%.

On to `CCOC(=O)c1ccccc1NC(=O)CSc1nc2ccccc2c(=O)[nH]1`, for which the “activity, negative = inhibition” value is -3.53%.

For `O=C(NNC(=S)NCc1ccco1)C(c1ccccc1)c1ccccc1`, the “activity, negative = inhibition” value was 1.75%.

On to `Cc1cccc(C(=O)NNC(=O)c2cccc([N+](=O)[O-])c2)c1`, for which the “activity, negative = inhibition” value was 4.38%.

On to `COc1ccc(NC(=O)C(Br)C(C)C)cc1` (centres undefined), for which the “activity, negative = inhibition” value was 8%.

Regarding `Cc1[nH]n(C)c(=O)c1N=Nc1ccc(S(C)(=O)=O)cc1`, the “activity, negative = inhibition” value was 7.33%.

As for `O=C(NCCc1ccco1)c1nn(Cc2ccccc2)c(=O)c2ccccc12`, the Potency was 17.8 µM (active).

Regarding `CCOc1cc(/C=N/O)cc(Br)c1OC`, the “activity, negative = inhibition” value is 7.31%.

Regarding `O=C(CSc1nc2ccccc2[nH]1)N/N=C/C=C\c1ccccc1[N+](=O)[O-]`, the Potency was 5.01 µM (active).

For `CCOC(=O)N1CCN(Cc2nc(N)nc(Nc3ccc(C)cc3)n2)CC1`, the “activity, negative = inhibition” value is -7.53%.
